Bioassay records as filed in PubChem BioAssay.
The entries come from a sample that favours hits as a whole.
DT40 TDP1 CPT – qHTS for Inhibitors of human tyrosyl-DNA phosphodiesterase 1 (TDP1): qHTS in cells in presence of CPT; chicken DT40 Tdp1-/-;hTDP1 cells + 20 nM CPT, ATP luminescence, 48 h; 12% of 420,000 active; Potency, µM (doses to about 46.2 µM), inactives show at the top dose activity change, negative = growth inhibition, usual class: inhibitors; note: potency is the fitted concentration of half-maximal effect; nearly all actives have a fitted effect of over 55% in size
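Chicken DT40 Tdp1-/- cells stably complemented with human TDP1 were seeded at 400 cells/well in medium containing 20 nM camptothecin, exposed to pin-transferred compounds, and grown at 37 °C for at least 48 hr. Viability was read as ATP luminescence.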
12-LOX inh – Primary qHTS assay for inhibitors of human arachidonate 12S-lipoxygenase (ALOX12): Round 2; Polyunsaturated fatty acid lipoxygenase ALOX12 (Homo sapiens), P18054; purified 12hLO, xylenol orange hydroperoxide absorbance; Potency, µM (top dose mostly 108 µM), inactives show at the top dose activity change, negative = inhibition, most hits filed as inhibitors; AID 1671190, 2021; 1.1% of 580,000 active; note: potency is the fitted concentration of half-maximal effect
Target sequence (P18054 whole entry, looked up): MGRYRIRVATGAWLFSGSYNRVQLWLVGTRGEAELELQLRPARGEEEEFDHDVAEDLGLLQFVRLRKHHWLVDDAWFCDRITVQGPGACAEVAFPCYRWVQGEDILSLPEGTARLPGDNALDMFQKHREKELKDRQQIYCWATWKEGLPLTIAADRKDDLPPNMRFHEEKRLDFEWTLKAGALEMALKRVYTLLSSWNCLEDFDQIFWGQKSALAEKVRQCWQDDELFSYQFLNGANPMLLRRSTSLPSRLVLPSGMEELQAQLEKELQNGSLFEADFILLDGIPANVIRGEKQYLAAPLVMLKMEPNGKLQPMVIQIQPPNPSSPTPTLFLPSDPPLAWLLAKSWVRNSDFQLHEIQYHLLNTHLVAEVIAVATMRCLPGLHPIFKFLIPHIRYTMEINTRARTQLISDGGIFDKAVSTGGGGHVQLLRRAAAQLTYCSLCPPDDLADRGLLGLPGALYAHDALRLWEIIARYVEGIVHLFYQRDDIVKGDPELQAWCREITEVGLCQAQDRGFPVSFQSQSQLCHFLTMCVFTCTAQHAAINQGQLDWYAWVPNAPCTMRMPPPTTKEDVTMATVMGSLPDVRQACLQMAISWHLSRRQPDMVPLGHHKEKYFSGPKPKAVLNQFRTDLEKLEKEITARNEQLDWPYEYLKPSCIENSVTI
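Hydroperoxide product was detected by ferrous iron/xylenol orange as the 573 to 405 nm absorbance ratio. Arachidonic acid at 40 uM (final) was turned over for 30 min at room temperature by 150 nM human 12hLO, pH 7.0 Hepes buffer, after 15 min compound preincubation.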
HT1080NT lethal – qHTS for induction of synthetic lethality in tumor cells producing 2HG: qHTS for the HT-1080-NT fibrosarcoma cell line | HT-1080-NT fibrosarcoma viability, CellTiter-Glo ATP luminescence, 48 h | Potency, µM (titrated, usually from 46.1 µM), inactives show at the top dose activity, negative = less viability, usual class: cytotoxic | 1.6% of 360,000 active | AID 686970, 2013;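 note: NT is the 2HG producing partner of a matched IDH1 knockdown line; potency is the fitted concentration of half-maximal effect; 0% = DMSO-treated cells and -100% = media-only wells without cells; nearly all actives have a fitted effect of over 55% in size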
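Luminescent CellTiter-Glo readout after 48 hours of compound exposure at 37 degrees C defined viability of HT-1080-NT cells. Activity was normalized to DMSO wells and cell-free media wells; concentration-response curves were fitted and assigned curve classes.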
IL1B secr inh – qHTS for Inhibitors of Inflammasome Signaling: IL-1-beta AlphaLISA Primary Screen | THP-1 LPS/ATP IL-1B secretion, AlphaLISA, 16 h; stronger effect = lower value | activity change, % at 57.5 µM | 4.7% of 360,000 active | AID 743279, 2014; in the data active = activity change below about -50%; inconclusive = mostly about -30% to -49%
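THP-1 cells pretreated 1 hr with compounds (up to 57.5 uM final), then stimulated with LPS (250 ng/mL final) plus ATP (1.25 mM final); secreted IL-1B measured by AlphaLISA after 16 hr, decreased signal indicating inhibition.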
TDP1 cell noCPT – qHTS for Inhibitors of human tyrosyl-DNA phosphodiesterase 1 (TDP1): qHTS in cells in absence of CPT. DT40 Tdp1-/- hTDP1 cells, no CPT, ATP luminescence, 48 h. AID 686978, 2013. 15% of 420,000 active. Potency, µM (top dose mostly 46.2 µM), for the others: at the top dose activity change, negative = growth inhibition, actives largely listed as inhibitors; note: potency is the fitted concentration of half-maximal effect; nearly all actives have a fitted effect of over 55% in size
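Growth of hTDP1-complemented DT40 Tdp1-knockout cells is measured by ATP luminescence after at least 48 hr compound exposure at 37 °C, with DMSO substituting for the 20 nM CPT used in the parallel screen.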
HT1080 IDH1KD tx – qHTS for induction of synthetic lethality in tumor cells producing 2HG: qHTS for the HT-1080-IDH1KD cell line. HT-1080 IDH1 knockdown viability, ATP luminescence, 48 h. 2% of 360,000 active. Potency, µM (titrated, usually from 46.1 µM), for inactives: at the highest dose activity, negative = toxicity, usual class: cytotoxic. AID 686971, 2013;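 note: potency is the fitted concentration of half-maximal effect; 0% = DMSO wells and -100% = cell-free medium wells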
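CellTiter-Glo luminescence after 48 h compound exposure at 37 degrees C of IDH1-knockdown HT-1080 cells in 5% FBS RPMI. %Activity scaled between DMSO wells and cell-free media wells, with curves fitted and assigned curve classes.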
Active calls of the source: *; ? = inconclusive; · = not tested or not shown; [ ] = another dose, or the depositor's remark. Unless noted, calls come from the whole dose curve; as a rule, active = well fitted curve in the direction sought with a large enough effect; inconclusive = small, poorly fitted or top-dose-only effect, or another doubt; inactive = no such curve, though single readings can be large; an effect the other way counts as inactive or inconclusive. Unless noted, % is set by controls: 0 for no effect and ±100 for the full control effect.

SMILES | DT40 TDP1 CPT | 12-LOX inh | HT1080NT lethal | IL1B secr inh | TDP1 cell noCPT | HT1080 IDH1KD tx
Cc1ccc(S(=O)(=O)CCC(=O)Nc2nc(-c3ccncc3)cs2)cc1 | 23µM* | -1% | 1% | ? | 18µM* | -2%
O=[N+]([O-])c1cc(S(=O)(=O)N2CCCC2)ccc1NN=C1CCCCC1 | -15% | -11% | 16% | -2 | -16% | 9%
Cc1ccc(S(=O)(=O)N2CC(=O)Nc3ccccc32)c(C)c1NS(C)(=O)=O | ? | 1% | 12% | 13 | -1% | -1%
CCc1ccccc1N(C(=O)c1snc(C(N)=O)c1N)C(C(=O)NCC1CCCO1)c1c[nH]c2ccccc12 (stereo not drawn) | ? | -5% | ? | -24 | 21µM* | ?
Cc1cccc(C)c1OCC(O)CNS(=O)(=O)c1ccccc1C(=O)N1CCCCC1 (stereo not drawn) | 18µM* | -21% | -5% | 12 | 21µM* | -2%
O=C(c1cccc(Oc2ccccc2)c1)N1CC[C@@]2(O)CCNC[C@H]2C1 | · | 7% | · | · | · | ·
C=CCNC(=O)/C(C#N)=C/c1c(C)nn(-c2ccc(Cl)cc2)c1Cl | ? | ? | ? | -57* | 23µM* | ?
COc1cc(C2N=C(N)Nc3nc4ccccc4n32)ccc1OCC(=O)O (stereo not drawn) | 4% | -27% | · | · | 3% | ·
CCOC(=O)Cn1c(=O)c2c(nc(Br)n2Cc2ccc(Cl)cc2)n(C)c1=O | 13µM* | · | 4% | 18 | 9.2µM* | -12%
Cc1ccccc1Cn1c(-c2cncs2)nc2ccccc21 | ? | 0% | -20% | -52* | ? | -22%
COc1ccc(Cn2c(C(=O)O)c(CNCc3ccc(SC)cc3)c3ccc(OC)cc32)cc1 | 5.2µM* | 0% | · | · | 5.8µM* | ·
O=[N+]([O-])c1cccnc1S(=O)(=O)c1ccccc1 | 0.92µM* | 0% | 12µM* | -97* | 0.82µM* | 18µM*
CN(Cc1ccccc1)Cc1nc2c(n1Cc1ccccc1)C(=O)N(CC1CC1)CCN2 | · | 87%[176 µM] | · | · | · | ·
Oc1ccc(-c2cnc(-c3ccc(O)cc3)nc2)cc1 | 3% | -31% | ? | -19 | ? | 0.21µM*
Cc1cc(CSc2ncccc2C(=O)Nc2ccnn2Cc2ccccc2)no1 | · | -3% | · | · | · | ·
O=C(c1ccc(Cl)cc1)C(CN1CCCC1)c1ccccc1 (stereo not drawn) | 4.1µM* | 0% | 18µM* | -98* | 4.1µM* | 21µM*
Cc1cc(C)n(CCC(=O)N2[C@@H]3CC[C@H]2CC(NC(=O)c2ccc(F)cc2)C3)n1 (stereo partly drawn) | · | 34% | · | · | · | ·
COc1ccccc1/C=N/NC(=O)c1nnn(-c2nonc2N)c1-c1cccs1 | 23µM* | · | -9% | 14 | -15% | -4%
CCCCNc1ccc(C(CC(N)=O)NC(=O)Cc2cccc3ccccc23)cc1[N+](=O)[O-] (stereo not drawn) | -7% | ? | 10% | -1 | -21% | 7%
O=C(NCC1CCN(c2ccc(S(=O)(=O)N3CCOCC3)cc2)CC1)c1ccc(Cl)cc1 | 15µM* | 0% | -15% | -75* | 13µM* | -12%
CC(C)NC(=O)NC1CC2(CCN(Cc3ccc(O)cc3)CC2)c2ccccc21 (stereo not drawn) | · | 5%[6.33 µM] | · | · | · | ·
O=C(Nc1ccc(N2CCCC2)c(Cl)c1)c1ccc2c(c1)OCCO2 | ? | -8% | -1% | -64* | 21µM* | -6%
CC(=O)c1cccc(NC(=O)C2CCCN(C(=O)c3cnn(-c4ccccc4)c3-n3cccc3)C2)c1 (stereo not drawn) | ? | -20% | · | · | ? | ·
COc1ccccc1C(=O)NCC(=O)NCCC(c1ccccc1)c1ccccc1 | 15µM* | -12% | 0% | 5 | 16µM* | -5%
